# Measurements as given in PubChem BioAssay.
# Inconclusive results are not listed. Calls of active or inactive are those of the source. Unless noted, no cut-off is given here; in the data, nearly all actives have AC50 up to about 26 µM.
# How the values were obtained:
# [1] = growth inhibition of DIPG glioma cells, dose response, cell-based, SU-DIPG-XVII, MIPE5.0, CellTiter-Glo, qHTS (AID 1347060); settings: SU-DIPG-XVII viability, CellTiter-Glo ATP luminescence;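 for AC50: cells exposed to compound for 48 hours before viability readout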
# [2] = growth inhibition of DIPG glioma cells, dose response, cell-based, SU-DIPG-XIII, MIPE5.0, CellTiter-Glo, qHTS (AID 1347064; cut-off not given, nearly all actives have AC50 up to about 23 µM;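 for AC50: cells exposed to compound for 48 hours before the viability read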); settings: SU-DIPG-XIII viability, CellTiter-Glo ATP luminescence
# [3] = viability loss in pontine glioma line – cell-based, SU-DIPG-XXV, MIPE5.0, CellTiter-Glo, qHTS, dose response (AID 1347065); settings: CellTiter-Glo ATP luminescence;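 note: cells exposed to compound for 48 hours before ATP readout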
# [4] = JHH-DIPG-1 glioma cell viability, MIPE5.0 library, CellTiter-Glo luminescence, qHTS (AID 1347067); settings: JHH-DIPG-1 glioma viability, CellTiter-Glo ATP luminescence;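 note: cells exposed to compound for 48 hours before readout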
# [5] = SU-DIPG-XXV glioma cell viability, MIPE5.0 library, qHTS (AID 1347068; cut-off not given, nearly all actives have IC50 up to about 30 µM;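 for IC50: cells exposed to compound for 48 hours before viability readout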)
# [6] = growth inhibition of DIPG glioma cells, dose response, cell-based, SU-DIPG-XIII, MIPE4.0, CellTiter-Glo, qHTS (AID 1347061; cut-off not given, nearly all actives have AC50 up to about 37 µM;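 note: cells exposed to compound for 48 hours before readout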); settings: SU-DIPG-XIII viability, CellTiter-Glo ATP luminescence
# [7] = growth inhibition of DIPG glioma cells, dose response, cell-based, SU-DIPG-IV, MIPE4.0, CellTiter-Glo, qHTS (AID 1347063; cut-off not given, nearly all actives have AC50 up to about 30 µM;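 note: compound exposure lasted 48 hours before the viability readout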); settings: SU-DIPG-IV viability, CellTiter-Glo ATP luminescence
# [8] = SU-DIPG-VI glioma cell viability, MIPE4.0 library, CellTiter-Glo luminescence, qHTS (AID 1347066; cut-off not given, nearly all actives have AC50 up to about 30 µM;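 note: cells exposed to compound for 48 hours before readout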); settings: CellTiter-Glo ATP luminescence
# [9] = sensitizers of A549 cells to miR-34 induction, primary screen, imaging, A549 dox-inducible miR-34, nuclei and caspase counts (AID 1347080;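 active = compounds whose cell count with miR-34 switched on is under 0.7 times the count with it off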); settings: A549 miR-34 inducible, Hoechst nuclei count, 48 h
# [10] = survival rescue of mitochondrial mutant cells in low glucose, primary screen, MELAS cybrids, Rieske KO mouse fibroblasts, CellTiter-Glo (AID 1508586;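 active = mean z-score across replicates of 1.96 or higher in either the MELAS or the Rieske mutant cell line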;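 note: z relative to plate mean and SD of compound and empty wells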)
# [11] = growth inhibition of DIPG glioma cells, dose response, cell-based, JHH-DIPG-1, MIPE4.0, CellTiter-Glo, qHTS (AID 1347062; cut-off not given, nearly all actives have AC50 up to about 27 µM;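 for AC50: cells exposed to compound for two days before readout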); settings: JHH-DIPG-1 viability, CellTiter-Glo ATP luminescence
# [12] = viability rescue of complex I mutant cybrids, primary screen, cell-based, galactose medium, ATP luminescence (AID 1645843;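 active = z-score of at least 1.8 in each of two replicates, scored against plate mean and spread of sample wells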;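 note: positive z means more ATP and so rescue of galactose-driven cybrid death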); settings: complex I mutant cybrid cells, 72 h, stronger effect = higher value
# [13] = measured here: relative caspase fold change +Dox/-Dox
# [14] = measured here: total cells with miR-34 induction, stronger effect = lower value
# [15] = measured here: total cells without miR-34 induction
# [16] = MELAS cybrid survival, CellTiter-Glo 48 h, stronger effect = higher value
# [17] = Rieske KO mouse fibroblast survival, CellTiter-Glo 72 h
compound,measurement,setting,value
COc1cc(C)[nH]c(=O)c1CNC(=O)c1c(C)n([C@H](C)C2CCOCC2)c2ccccc12,outcome,[1],inactive
same,outcome,[2],inactive
same,outcome,[3],inactive
same,outcome,[4],inactive
Cn1c(CCCCCCC(=O)NO)nc2cc(N(CCCl)CCCl)ccc21,AC50,[1],9340 nM (active)
same,AC50,[4],9340 nM (active)
same,outcome,[5],inactive
CN1C(=O)[C@@H](NC(=O)[C@H](CCC(F)(F)F)[C@H](CCC(F)(F)F)C(N)=O)N=C(c2ccccc2)c2ccccc21,outcome,[1],inactive
same,outcome,[2],inactive
same,outcome,[3],inactive
same,outcome,[4],inactive
same,outcome,[5],inactive
O=C(O)CNC(=O)C1C(=O)N(C2CCCCC2)C(=O)N(C2CCCCC2)C1=O,AC50,[1],20900 nM (active)
same,outcome,[2],inactive
same,outcome,[3],inactive
same,outcome,[5],inactive
CCN(CC)C(=O)c1ccc(C2=CC3(CCNCC3)Oc3cccc(O)c32)cc1,outcome,[6],inactive
same,outcome,[7],inactive
same,outcome,[2],inactive
same,outcome,[8],inactive
same,outcome,[4],inactive
same,fold change,"[9]; stronger effect = lower value, cell number ratio, induced over uninduced",0.925 (inactive)
same,fold change,[9]; [13],0.955
same,cell count,[9]; [14],8090
same,cell count,[9]; [15],8740
same,z-score,[10]; [16],-0.509 (inactive)
same,z-score,[10]; [17],0.582
COc1cccc2c1[C@]13CCN(CC4CC4)[C@H](C2)[C@]1(OC)CCC(=O)C3,outcome,[6],inactive
same,outcome,[11],inactive
same,outcome,[8],inactive
CC[C@@H]1[C@@H](C)O[C@@](O)([C@@H](C)[C@H](O)[C@H](C)[C@H]2OC(=O)/C=C/C=C/[C@H](C)[C@@H]([C@@H](C)[C@@H](O)[C@H](C)[C@@]3(O)C[C@@H](O[C@H]4C[C@H](O)[C@H](O)[C@H](C)O4)[C@H](CC)[C@@H](C)O3)OC(=O)/C=C/C=C/[C@@H]2C)C[C@H]1O[C@H]1C[C@H](O)[C@H](O)[C@H](C)O1,AC50,[11],590 nM (active)
same,AC50,[7],743 nM (active)
same,AC50,[8],469 nM (active)
C[C@](O)(CS(=O)(=O)c1ccc(F)cc1)C(=O)Nc1ccc(C#N)c(C(F)(F)F)c1,AC50,[11],2350 nM (active)
same,AC50,[7],1660 nM (active)
same,fold change,[9]; stronger effect = lower value,0.814 (inactive)
same,fold change,[9]; [13],0.512
same,cell count,[9]; [14],7480
same,cell count,[9]; [15],9190
same,z-score,[10]; [16],0.389 (inactive)
same,z-score,[10]; [17],-0.102
same,z-score,[12],-0.71 (inactive)
O=[N+]([O-])c1ncc[nH]1,outcome,[6],inactive
same,outcome,[11],inactive
same,outcome,[7],inactive
same,outcome,[8],inactive
same,fold change,[9]; stronger effect = lower value,0.87 (inactive)
same,fold change,[9]; [13],0.789
same,cell count,[9]; [14],7870
same,cell count,[9]; [15],9040
same,z-score,[10]; [16],-0.216 (inactive)
same,z-score,[10]; [17],0.743
COc1ccc2c(c1)[C@]13CCCCC1C(C2)N(C)CC3 (stereo partly drawn),outcome,[11],inactive
same,outcome,[7],inactive
same,outcome,[8],inactive
same,fold change,[9]; stronger effect = lower value,0.884 (inactive)
same,fold change,[9]; [13],1.91
same,cell count,[9]; [14],7550
same,cell count,[9]; [15],8540
same,z-score,[12],0.055 (inactive)
CNC(=O)c1ccc(N2C(=S)N(c3ccc(C#N)c(C(F)(F)F)c3)C(=O)C23CCC3)cc1F,outcome,[6],inactive
same,AC50,[11],10500 nM (active)
same,AC50,[7],9350 nM (active)
same,outcome,[8],inactive
same,outcome,[5],inactive
C[C@H]1[C@@H](CC(C[C@H]2O[C@@H]3O[C@]4(C)CC[C@H]5[C@H](C)CC[C@@H]([C@H]2C)[C@@]35OO4)CS(=O)(=O)c2ccc(COC(=O)N(C)C)cc2)O[C@@H]2O[C@]3(C)CC[C@H]4[C@H](C)CC[C@@H]1[C@@]24OO3 (stereo partly drawn),AC50,[7],209 nM (active)
CO[C@H]1CCC(O[C@H]2C[C@H]([C@]3(C)CC[C@]4(C[C@H](O)[C@@H](C)[C@@H]([C@@H](C)/C=C(\C)C(=O)[C@H](C)C[C@H](C)C(=O)O)O4)O3)O[C@]3(O[C@@H]([C@H]4O[C@@](O)(CO)[C@H](C)C[C@@H]4C)C[C@@H]3C)[C@@H]2C)O[C@@H]1C (stereo partly drawn),AC50,[6],3320 nM (active)
same,AC50,[11],1480 nM (active)
same,AC50,[2],1660 nM (active)
same,AC50,[3],742 nM (active)
same,AC50,[8],526 nM (active)
same,AC50,[4],742 nM (active)
same,IC50,[5],934 nM (active)
O=C(N[C@@H](COc1ccc2[nH]c(=O)[nH]c2c1)c1ccccc1)c1cccn(Cc2ccc(F)c(F)c2)c1=O,outcome,[6],inactive
same,outcome,[2],inactive
same,AC50,[3],18600 nM (active)
same,AC50,[4],16600 nM (active)
same,outcome,[5],inactive
Cc1sc2c(c1C)C(c1ccc(Cl)cc1)=N[C@@H](CC(=O)OC(C)(C)C)c1nnc(C)n1-2,AC50,[6],18700 nM (active)
same,AC50,[3],2630 nM (active)
same,AC50,[4],16600 nM (active)
CNC(=O)N1N=C(c2ccc(N)cc2)c2cc3c(cc2CC1C)OCO3 (stereo not drawn),outcome,[11],inactive
same,outcome,[8],inactive
